Screens deposited in PubChem by Pan Lab, Icahn School of Medicine at Mount Sinai.
Many of the other results were omitted from the sample, so hits are more common in it than they were.
RBX1-CUL1 inh: inhibitors of human ROC1-CUL1 ubiquitin ligase activity; in vitro K48 di-Ub FRET, acceptor:donor ratio, 45 min; inhibition, % at 10 µM; hit rate 0.6% among 140,000; E3 ubiquitin-protein ligase RBX1 (Homo sapiens) + Cullin-1 (Homo sapiens), P62877+Q13616; in the data active = inhibition above about 25%
Target sequence (P62877 whole entry, looked up): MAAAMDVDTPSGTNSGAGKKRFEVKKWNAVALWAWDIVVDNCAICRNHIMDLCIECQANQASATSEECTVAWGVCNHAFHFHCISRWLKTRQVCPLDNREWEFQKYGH
Target sequence (Q13616 whole entry, looked up): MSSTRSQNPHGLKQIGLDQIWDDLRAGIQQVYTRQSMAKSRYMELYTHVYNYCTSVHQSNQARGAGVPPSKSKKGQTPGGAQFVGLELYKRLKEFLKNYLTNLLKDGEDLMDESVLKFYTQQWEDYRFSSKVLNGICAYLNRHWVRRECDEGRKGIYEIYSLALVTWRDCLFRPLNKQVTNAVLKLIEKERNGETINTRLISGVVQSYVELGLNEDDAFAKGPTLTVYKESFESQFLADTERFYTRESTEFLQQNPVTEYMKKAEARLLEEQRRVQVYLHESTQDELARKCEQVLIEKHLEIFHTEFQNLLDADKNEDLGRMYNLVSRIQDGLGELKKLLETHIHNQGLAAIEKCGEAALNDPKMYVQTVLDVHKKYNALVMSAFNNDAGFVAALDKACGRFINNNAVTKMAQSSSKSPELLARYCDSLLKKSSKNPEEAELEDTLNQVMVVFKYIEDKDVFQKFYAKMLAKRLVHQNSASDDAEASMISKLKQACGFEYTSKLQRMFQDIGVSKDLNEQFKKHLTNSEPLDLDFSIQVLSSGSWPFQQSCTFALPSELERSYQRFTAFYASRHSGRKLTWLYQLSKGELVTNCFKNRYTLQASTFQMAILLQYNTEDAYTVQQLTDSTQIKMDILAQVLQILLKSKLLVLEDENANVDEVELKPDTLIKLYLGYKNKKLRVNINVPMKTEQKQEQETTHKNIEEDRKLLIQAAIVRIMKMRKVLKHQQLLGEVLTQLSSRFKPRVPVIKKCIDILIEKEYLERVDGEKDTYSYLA
Active calls of the source: *.

SMILES | RBX1-CUL1 inh
O=C1c2ccccc2N(c2ccccc2)C(=O)C1Sc1ccccc1 (stereo unspecified) | 4.7
Cc1ccc(N2NC(=O)/C(=C/c3ccc(F)cc3)C2=O)cc1C | 77.6*
N=C(N=C(N)N)N1CCSCC1 | 2.5
COc1ccc(-c2nnc3n2N=C(C)C(C(C)=O)S3)cc1 (stereo unspecified) | 8.8
O=C(Oc1cc(=O)n(-c2ccccc2)c2c1CCCC2)c1ccccc1 | 4.9
Cc1ccc(C2=NOC(=O)/C2=C\c2ccc(C)o2)cc1 | 48.6*
O=C1c2ccccc2-c2ncccc21 | -6.6
Cc1cccn2cc(-c3cccc(NC(=O)c4c(F)cccc4F)c3)nc12 | -10.0
Cc1c(Cl)cccc1N1C(=O)/C(=C/c2cc(C)n(-c3ccc(C#N)cc3)c2C)C(=O)NC1=S | 3.6
CC(C)C(C(=O)O)N1C(=O)/C(=C/c2ccc(F)cc2)SC1=S (stereo unspecified) | 15.0
CCn1ccnc(Cl)c1=Nc1ccc(OCCOCCOc2ccc(N=c3c(Cl)nccn3CC)cc2)cc1 | -4.9
C=CCOc1ccc(/C=C2\C(=O)NN(c3ccc(Cl)cc3)C2=O)cc1OC | -10.4
N#CC1C(=N)Oc2cc(O)c(C=Nc3ccc(Cl)c(Cl)c3)cc2C1c1cccc(I)c1 (stereo unspecified) | 0.5
O=C1C(=O)/C(=C/c2ccccc2)CCC/C1=C/c1ccccc1 | -1.3
Cc1ccc(-c2cc(-c3ccccc3)c3c(N)c(C(=O)Nc4ccccc4C(F)(F)F)sc3n2)cc1 | 6.7
CN=C1CC=CC=C(C(=O)/C=C/c2cccc(Oc3ccccc3)c2)C1=O | 104.3*
O=C1C(=O)N(CNc2ccccc2Cl)c2ccccc21 | -9.0
Cc1ccc(N2NC(=O)/C(=C/c3ccccc3OCc3ccccc3)C2=O)cc1Cl | 8.2
CC(=O)N1CCN(S(=O)(=O)c2ccc(F)cc2)CC1 | -2.7
CN(C)c1ccc(C2C(C(=O)c3ccccc3)C(=O)C(=O)N2c2ccc(Cl)cc2)cc1 (stereo unspecified) | -1.9
O=C1NN(c2ccc(Cl)c(Cl)c2)C(=O)/C1=C/c1cc(Br)ccc1O | 73.2*
Cc1ccc(NC(=O)/C=C/c2ccc(C)o2)c(Br)c1 | 63.2*
CCOc1ccc(NC(=S)NCCCO)cc1 | 8.4
CCOC(=O)c1cc(-c2ccc(C(c3c(C)[nH][nH]c3=O)c3c(C)[nH][nH]c3=O)o2)ccc1Cl | 67.2*
Cc1c(C(=O)Nc2ccccc2)nnn1-c1ccccc1 | 1.0
SMILES | RBX1-CUL1 inh
CCOc1ccc(N2C(=O)/C(=C/c3cccn3C)C(=O)NC2=S)cc1 | 9.6
O=C(c1ccccc1)c1ccc2n[nH]nc2c1 | -2.6
COc1ccc(/C=C/C(=O)Nc2ccc(C)c(Cl)c2)cc1OC | 1.7
COc1ccccc1NC(=O)CSc1nnc(COc2ccc(C#N)cc2)o1 | -1.5
Cc1ccccc1Cn1nnc2c1C(=O)c1ccccc1C2=O | 11.5
O=C(COc1ccccc1)Nc1ccc(N2CCC(NCCc3ccncc3)CC2)cc1 | -0.6
O=C1NN(c2ccccc2)C(=O)/C1=C/c1cc(Cl)ccc1OCc1ccc(Cl)cc1 | 41.0*
COc1cc(Cl)c(C(c2c(C)[nH]n(-c3ccc(F)cc3)c2=O)C2C(=O)N(c3ccc(F)cc3)N=C2C)cc1OC (stereo unspecified) | 3.6
CCOC(=O)c1c(NC(=O)CN2CCC(C)CC2)sc(C)c1-c1ccc(Cl)cc1 | 8.9
Cc1cc(C)c2oc(-c3ccc(NC(=O)c4ccc(OCc5ccccc5)cc4)cc3)nc2c1 | -1.7
O=C(O)Cn1cnc2scc(-c3ccc(Br)cc3)c2c1=O | 5.9
CC1=NN(c2ccccc2)C(=O)/C1=C/c1ccc(-c2ccc(C)c(C(=O)O)c2)o1 | 2.6
S=c1[nH]nc(-c2ccccc2)n1-c1ccc(Cl)cc1 | -0.4
O=C1NN(c2ccc(F)cc2)C(=O)/C1=C\c1ccc(F)cc1 | -0.8
Cc1ccc(N2C(=O)/C(=C/c3ccc(Br)s3)C(=O)NC2=S)c(C)c1 | 9.4
Cc1[nH]n(-c2ccccc2)c(=O)c1C(c1ccc(-c2ccc(Br)cc2)o1)c1c(C)[nH]n(-c2ccccc2)c1=O | -9.3
COC(=O)c1ccc(NC(=O)CSC2=N/C(=C/c3ccco3)C(=O)N2c2ccccc2)cc1 | -8.4
O=C(c1ccccc1)c1coc2cc(Br)c(O)c(Br)c12 | 15.1
Cc1[nH]nc2c1C(c1cccc(OCc3ccc(F)cc3)c1)C(C#N)C(=N)O2 (stereo unspecified) | 3.9
Cc1c(C(=O)NCC2(c3ccccc3)CCOCC2)cnn1-c1nccc(-c2ccc3c(c2)OCO3)n1 | 3.7
CCOc1cc(/C=C2\C(=O)NN(c3ccccc3)C2=O)cc(Br)c1OCc1ccccc1C | 29.6*
CC1=Nc2nc(CCCO)nn2C(c2cccc(Cl)c2Cl)C1C(=O)Nc1ccc(F)cc1 (stereo unspecified) | 5.8
Cc1cc(Cl)ccc1NC(=O)c1c(Cl)cccc1Cl | 7.2
Cc1ccc2c(c1)C(=O)C(C(c1ccccc1Cl)C1C(=O)Oc3ccc(C)cc3C1=O)C(=O)O2 (stereo unspecified) | 63.3*
O=C1OC(c2ccc3ccccc3c2)=N/C1=C/c1ccc(-c2cc(Cl)ccc2Cl)o1 | 4.0
SMILES | RBX1-CUL1 inh
Cc1ccccc1C(=O)OCC(=O)c1ccc(OC(=O)c2ccco2)cc1 | -5.4
Nc1c(C(=O)Nc2ccc(F)c(F)c2)sc2nc(-c3ccc4c(c3)OCO4)ccc12 | -9.3
O=C(Cn1cnc([N+](=O)[O-])c1)Nc1ccc(Cl)c(Cl)c1 | -0.9
CC(C(=O)O)N1C(=O)/C(=C/c2ccc3c(c2)OCO3)SC1=S (stereo unspecified) | 2.8
CSCCC(=O)N1CCCC(CCc2ccccc2)C1 (stereo unspecified) | 6.9
COc1ccccc1-n1cc(CN2CCC3(CC2)CC3C(=O)N(C)CCOc2ccc(C)cc2)cn1 (stereo unspecified) | 3.2
Cc1ccc(-c2cc(C(=O)Nc3ccccc3C(N)=O)c3ccccc3n2)o1 | 0.8
COc1cc(Cl)cc(C=C2C(=O)N(C)C(=O)N(C)C2=O)c1O | -10.1
CC(=O)Nc1ccc2c(c1)C1C=CCC1C(c1ccccc1F)N2 (stereo unspecified) | -7.5
CN1CCN(C(=O)C2CCN(c3ccccc3)C2=O)CC1=O (stereo unspecified) | 12.0
COc1cc(/C=C2\C(=O)NN(c3ccccc3)C2=O)cc(Br)c1OCCCOc1ccc(Cl)cc1 | 55.3*
Cc1cc(O)ccc1NC(=O)COc1cccc2ccccc12 | 2.8
CCOc1cc(CC2=NC(=O)N(CC(=O)Nc3ccc(C)cc3)C2=O)cc(Br)c1OCc1ccc(Cl)cc1Cl | 5.5
CC(C)Cn1cnc2oc(-c3ccccc3)c(-c3ccccc3)c2c1=N | -3.7
CN(C)C(=O)OCc1cccc(OCc2ccccn2)c1 | -4.2
CC1(C)CC(=O)/C(=C\c2ccccc2)C(C)(C)N1 | 25.0*
CSC1=N/C(=C\c2ccc(C(=O)O)cc2)C(=O)S1 | 49.7*
Cc1[nH][nH]c(=O)c1C(c1cccc(OCc2ccccc2Cl)c1)c1c(C)[nH][nH]c1=O | -8.7
O=C1NN(c2cccc(Cl)c2)C(=O)/C1=C/c1ccc2c(c1)OCO2 | 1.3
O=C(COc1ccccc1Br)N1CCN(c2ncccn2)CC1 | 12.6
Clc1ccc(-c2ccncn2)cc1Cl | 6.9
COc1ccc2c(c1)-c1nc(NC(=O)c3ccccc3F)sc1CC2 | 2.0
Cc1cccc(OCCCOc2ccc(Br)cc2/C=C2\C(=O)NN(c3ccccc3)C2=O)c1 | 57.3*
O=S(=O)(Oc1cccnc1)c1ccc(Cl)cc1 | -6.2
